We go through 32 compounds from PubChem BioAssay (NCATS).

Inconclusive results are not listed. Some compounds were tested as several samples or in several runs, with calls that do not always agree. Activity calls are given as the source filed them. Unless noted, calls follow the shape of the dose curve; as a rule, active = well fitted curve in the direction sought with a large enough effect; inconclusive = small, poorly fitted or top-dose-only effect, or another doubt; inactive = no such curve, though single readings can be large; an effect the other way counts as inactive or inconclusive.

Test [1] concerns the target Rap guanine nucleotide exchange factor 4 (Homo sapiens) (UniProt Q8WZA2). Briefly: Confirmatory qHTS for agonist of cAMP-regulated guanine nucleotide exchange factor 4 (EPAC2) (AID 1645884).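 Also: nucleotide exchange releases bodipy-GDP from Rap1 and this lowers its fluorescence; % is scaled to controls: 0 for no effect and ±100 for the full control effect; nearly all actives have a fitted effect of over 65% in size.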 In general terms: Quantitative high-throughput screening tests each substance at several concentrations.
The target of test [2] is M-phase phosphoprotein 8 (Homo sapiens) (UniProt Q99549). Briefly: qHTS Validation Assay for Inhibitors for MPP8 Chromodomain Interactions with Methylated Histone Tails (AID 488949). Also: nearly all actives have a fitted effect of over 55% in size. Also: potency is read from the fitted curve at half-maximal effect. A digest of the protocol:
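MPP8 (50 nM) was preincubated with biotinylated H3(1-18)K9me3 peptide (50 nM) in PBS pH 7.4, 0.01% Tween-20 for 30 min at room temperature, then with compounds for 30 min; binding was detected by AlphaScreen.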

Test [3] is described as follows: Counterscreen for APE1 Inhibitors: Fluorescent Dye Displacement Validation Assay (AID 1707).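 Also: plate controls were ThO with dsDNA and no compound for no effect and ThO without dsDNA for full effect.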 An outline of the steps: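 Assay buffer: Tris-HCl pH7.5 with 50mM NaCl, 2 mM MgCl2, 0.01% Tween-20. Dye 250 nM, duplex 50 nM final. Readout: decrease in ThO endpoint fluorescence, 480 nm excitation, 540 nm emission.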
Test [4] in a line: qHTS for differential inhibitors of proliferation of Plasmodium falciparum line Dd2 (AID 1882). Also: nearly all actives have a fitted effect of over 65% in size. Also: potency is read from the fitted curve at half-maximal effect. Particulars: Potency: Plasmodium falciparum Dd2 proliferation inhibition. A digest of the protocol:
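Dd2-infected erythrocytes (0.3% parasitemia, 2.5% hematocrit final) incubated with compound 72 h at 37 C, 5% CO2; lysed with saponin/Triton buffer containing SYBR Green I, incubated overnight in the dark, then read by fluorescence (485/535 nm). Normalized to 0.29 uM artemisinin and DMSO.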

A short description of test [5]: Quantitative high throughput screen for delayed death inhibitors of the malarial parasite plastid, 96 hour incubation (AID 488745). Also: nearly all actives have a fitted effect of over 70% in size. Also: potency is read from the fitted curve at half-maximal effect. A digest of the protocol: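 Luciferase-expressing P. falciparum in erythrocytes (2% hematocrit, 0.1% parasitemia) incubated with compound for 96 h at 37 C, 5% CO2, in RPMI 1640 with 0.5% Albumax. Growth inhibition read as decreased luminescence.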

Test [6] can be described thus: qHTS for differential inhibitors of proliferation of Plasmodium falciparum line 7G8 (AID 1815).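 Also: parasite growth measured after three days of incubation.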 Also: potency is read from the fitted curve at half-maximal effect.
Test [7] is described as follows: qHTS for differential inhibitors of proliferation of Plasmodium falciparum line GB4 (AID 1816).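 Also: parasite growth measured after 72 h incubation.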 Also: potency is read from the fitted curve at half-maximal effect. Particulars: Potency: Plasmodium falciparum GB4 proliferation inhibition.
A short description of test [8]: qHTS for differential inhibitors of proliferation of Plasmodium falciparum line D10 (AID 1877).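 Also: parasites grown with compound for 72 h before DNA staining.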 Also: potency is read from the fitted curve at half-maximal effect.
Test [9] is described as follows: qHTS for differential inhibitors of proliferation of Plasmodium falciparum line HB3 (AID 1886).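 Also: parasites grown with compound for 72 h before SYBR Green readout.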 Also: potency is read from the fitted curve at half-maximal effect. Particulars: Potency: Plasmodium falciparum HB3 proliferation inhibition.
A short description of test [10]: S16 Schwann cell PMP22 intronic element firefly luciferase assay (AID 624032). Also: nearly all actives have a fitted effect of over 30% in size. Also: potency is read from the fitted curve at half-maximal effect. A digest of the protocol:
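Luciferase reporter of PMP22 intronic-element expression in stably transfected S16 rat Schwann cells, read by ONE-Glo luminescence after 24 h compound exposure at 37 C. Activity scaled between DMSO (0%) and positive-control PTC124; concentration-effect curves quality-classified.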

The nature of test [11]: qHTS profiling for inhibitors of Plasmodium falciparum proliferation (AID 504749).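 Also: 0% = DMSO vehicle and full inhibition = artemisinin control; nearly all actives have a fitted effect of over 60% in size.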 Particulars: P. falciparum in erythrocytes, SYBR Green DNA, 72 h, at 28.7 µM (top of the series). An outline of the steps:
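Infected RBCs, 0.3% parasitemia/2.5% Hct final; cpd 72 h, 37 C, 5% CO2; lysis buffer with saponin/triton/SYBR Green I, o/n RT dark; FI 485/535; norm. to artemisinin (0.29 uM) and DMSO.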

Test [12] addresses Rap guanine nucleotide exchange factor 3 (Homo sapiens) (UniProt O95398). Briefly: Confirmatory qHTS for agonist of cAMP-regulated guanine nucleotide exchange factor 3 (EPAC1) (AID 1645881).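 Also: EPAC1 catalysed release of BODIPY-GDP from Rap1B seen as fluorescence loss; 100% = effect of cAMP agonist control; nearly all actives have a fitted effect of over 75% in size.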
Test [13] is described as follows: Cellular Toxicity (caspase-3) Hek293 (AID 664).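 Also: cells exposed to compound for 16 h at 37 °C before readout.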 An outline of the steps:
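HEK293 cells in complete medium treated 16 h at 37 °C, then Caspase-Glo 3/7 luminescence read after 20 min at room temperature. Normalized to DMSO and 100 uM tamoxifen; AC50 from Hill fit of concentration-response.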

Test [14] can be described thus: Cellular Toxicity (caspase-3) Renal Proximal Tubule (AID 667).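 Also: cells exposed to compound for 16 hours at 37 °C before detection; 0% = DMSO basal and 100% = 10 µM staurosporine.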 Particulars: renal proximal tubule cells; at 91.7 µM (top of the series), primary cells freshly taken from rat, solvent-only wells 0%, staurosporine 100% unless noted. An outline of the steps:
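Primary rat proximal tubule cells, 1000/well, 5 h plating at 37 °C, then compound 16 h at 37 °C. Caspase-Glo 3/7 reagent, 1 h RT, luminescence. Normalized to DMSO (basal) and 10 uM staurosporine (100%); Hill-fit AC50.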

Test [15] is described as follows: Cell Viability - LYMP2-019 (AID 973).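 Also: 0% = DMSO alone and full effect = 92 µM tetraoctylammonium bromide; nearly all actives have a fitted effect of over 55% in size.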 A digest of the protocol: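 Human lymphoblastoid LYMP2-019 cells (2500/well) preincubated 5 h at 37 C, then treated 24 h at 37 C in complete medium. Viability by CellTiter-Glo ATP luminescence after 30 min at room temperature; AC50 from Hill fits.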
Test [16] addresses Glutathione peroxidase 1 (Homo sapiens) (UniProt P07203). Briefly: Primary qHTS Assay for Inhibitors of Recombinant Selenoprotein Glutathione Peroxidase 1 (GPX1) (AID 1845191). Also: nearly all actives have a fitted effect of over 65% in size. As to activity, negative = inhibition: % is scaled to controls: 0 for no effect and ±100 for the full control effect. A digest of the protocol: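 10 nM GPX1 + cpd, 30 min RT; start w/ 1 mM GSH, 0.5 mM cumene hydroperoxide, 0.5 mM NADPH, 100 nM GR, 0.01% BSA; buffer 50 mM Tris-HCl pH 7.5, 2 mM EDTA, 150 mM NaCl; Fl 340/450, 0 & 15 min.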

The nature of test [17]: Cellular Toxicity (caspase-3) H-4-II-E (AID 663).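 Also: cells exposed to compound for 16 hr before readout; 0% = DMSO basal and 100% = 100 µM tamoxifen.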 An outline of the steps:
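Apoptosis induction is scored as increased luminescence from caspase 3/7 substrate cleavage in rat hepatoma H-4-II-E cells exposed to compound for 16 hr. Activity is scaled between DMSO and 100 uM tamoxifen.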

A short description of test [18]: Cell Viability - LYMP2-021 (AID 974).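 Also: compound exposure lasts 24 hours at 37 °C; % is scaled to controls: 0 for no effect and ±100 for the full control effect; nearly all actives have a fitted effect of over 55% in size.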 A digest of the protocol: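 Human lymphoblastoid LYMP2-021 cells, 2500/well in complete medium, treated 24 hours at 37 C. Intracellular ATP by CellTiter-Glo luminescence (30 min, RT); AC50 from Hill fits of concentration-response.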
Test [19] in a line: qHTS assay for small molecule agonists of the antioxidant response element (ARE) signaling pathway (AID 651741; active = well fitted activation curve with a large enough effect in the signal ratio; the % refers to the signal ratio; also: potency is read from the fitted curve at half-maximal effect; as to activation: % of control where 0% means no effect). An outline of the steps:
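Quantitative HTS in HepG2 cells stably expressing an ARE-beta-lactamase reporter; 16 h compound exposure at 37 C, followed by 2 h room-temperature incubation with LiveBLAzer B/G FRET substrate and fluorescence measurement.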

The nature of test [20]: Cellular Toxicity (caspase-3) BJ (AID 658).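 Also: 0% = DMSO basal and 100% = 10 µM staurosporine.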 A digest of the protocol:
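Readout: Caspase-Glo 3/7 luminescence increase in BJ cells after 16 hr treatment at 37 °C. Staurosporine and tamoxifen served as positive controls; AC50 values came from Hill modelling of data normalized to DMSO and 10 uM staurosporine.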

Sequence of M-phase phosphoprotein 8 (Homo sapiens) (Q99549 whole entry, looked up): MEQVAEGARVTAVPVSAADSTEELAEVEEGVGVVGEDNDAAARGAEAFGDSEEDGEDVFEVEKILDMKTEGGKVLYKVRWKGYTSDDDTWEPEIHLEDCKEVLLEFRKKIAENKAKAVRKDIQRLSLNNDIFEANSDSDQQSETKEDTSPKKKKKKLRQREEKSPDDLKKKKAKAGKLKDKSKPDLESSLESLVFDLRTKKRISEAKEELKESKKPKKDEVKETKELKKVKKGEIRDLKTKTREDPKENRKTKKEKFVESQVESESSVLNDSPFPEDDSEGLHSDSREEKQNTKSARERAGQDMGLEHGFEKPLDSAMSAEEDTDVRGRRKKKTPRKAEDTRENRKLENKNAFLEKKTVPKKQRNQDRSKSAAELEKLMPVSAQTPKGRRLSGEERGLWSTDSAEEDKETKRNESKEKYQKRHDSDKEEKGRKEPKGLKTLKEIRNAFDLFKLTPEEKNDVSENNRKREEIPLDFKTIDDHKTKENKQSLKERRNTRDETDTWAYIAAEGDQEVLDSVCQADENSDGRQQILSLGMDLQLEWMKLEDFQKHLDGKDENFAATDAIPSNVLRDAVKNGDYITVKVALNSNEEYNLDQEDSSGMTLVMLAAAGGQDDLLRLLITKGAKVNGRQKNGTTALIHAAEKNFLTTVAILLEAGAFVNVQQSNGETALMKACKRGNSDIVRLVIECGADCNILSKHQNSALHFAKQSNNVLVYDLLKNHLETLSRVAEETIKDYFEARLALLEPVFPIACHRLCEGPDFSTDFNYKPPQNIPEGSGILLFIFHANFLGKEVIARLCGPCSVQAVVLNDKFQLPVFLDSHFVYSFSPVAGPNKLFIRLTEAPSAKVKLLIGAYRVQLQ
Sequence of Glutathione peroxidase 1 (Homo sapiens) (P07203 whole entry, looked up): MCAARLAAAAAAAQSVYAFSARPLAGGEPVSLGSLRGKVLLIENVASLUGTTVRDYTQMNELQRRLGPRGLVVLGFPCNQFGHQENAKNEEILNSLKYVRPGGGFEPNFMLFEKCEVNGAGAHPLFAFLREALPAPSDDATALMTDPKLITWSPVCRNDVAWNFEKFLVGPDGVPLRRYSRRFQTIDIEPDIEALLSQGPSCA
Sequence of Rap guanine nucleotide exchange factor 3 (Homo sapiens) (O95398 whole entry, looked up): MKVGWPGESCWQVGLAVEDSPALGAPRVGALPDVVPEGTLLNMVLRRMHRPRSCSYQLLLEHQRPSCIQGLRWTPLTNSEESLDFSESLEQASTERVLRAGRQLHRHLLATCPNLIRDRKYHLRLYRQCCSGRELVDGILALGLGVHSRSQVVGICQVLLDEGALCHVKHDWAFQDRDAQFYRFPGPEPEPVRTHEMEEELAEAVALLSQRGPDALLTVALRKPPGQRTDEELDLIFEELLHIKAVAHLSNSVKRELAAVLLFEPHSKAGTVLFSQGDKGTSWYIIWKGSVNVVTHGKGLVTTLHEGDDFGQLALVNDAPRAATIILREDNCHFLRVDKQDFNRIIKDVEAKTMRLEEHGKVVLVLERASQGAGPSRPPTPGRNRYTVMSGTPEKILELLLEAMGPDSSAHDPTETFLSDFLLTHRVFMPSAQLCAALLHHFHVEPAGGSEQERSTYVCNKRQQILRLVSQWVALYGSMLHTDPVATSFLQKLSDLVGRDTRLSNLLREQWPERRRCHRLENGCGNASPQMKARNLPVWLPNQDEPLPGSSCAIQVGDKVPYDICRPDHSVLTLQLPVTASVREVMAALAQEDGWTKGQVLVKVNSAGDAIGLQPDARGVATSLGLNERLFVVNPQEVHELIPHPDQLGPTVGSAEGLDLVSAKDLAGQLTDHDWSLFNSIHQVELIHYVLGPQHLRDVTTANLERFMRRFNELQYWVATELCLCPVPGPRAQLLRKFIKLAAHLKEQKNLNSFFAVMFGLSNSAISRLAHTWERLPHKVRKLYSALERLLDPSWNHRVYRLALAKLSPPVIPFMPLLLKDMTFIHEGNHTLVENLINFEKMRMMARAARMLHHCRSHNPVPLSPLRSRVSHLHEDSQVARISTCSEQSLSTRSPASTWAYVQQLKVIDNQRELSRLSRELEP
Sequence of Rap guanine nucleotide exchange factor 4 (Homo sapiens) (Q8WZA2 whole entry, looked up): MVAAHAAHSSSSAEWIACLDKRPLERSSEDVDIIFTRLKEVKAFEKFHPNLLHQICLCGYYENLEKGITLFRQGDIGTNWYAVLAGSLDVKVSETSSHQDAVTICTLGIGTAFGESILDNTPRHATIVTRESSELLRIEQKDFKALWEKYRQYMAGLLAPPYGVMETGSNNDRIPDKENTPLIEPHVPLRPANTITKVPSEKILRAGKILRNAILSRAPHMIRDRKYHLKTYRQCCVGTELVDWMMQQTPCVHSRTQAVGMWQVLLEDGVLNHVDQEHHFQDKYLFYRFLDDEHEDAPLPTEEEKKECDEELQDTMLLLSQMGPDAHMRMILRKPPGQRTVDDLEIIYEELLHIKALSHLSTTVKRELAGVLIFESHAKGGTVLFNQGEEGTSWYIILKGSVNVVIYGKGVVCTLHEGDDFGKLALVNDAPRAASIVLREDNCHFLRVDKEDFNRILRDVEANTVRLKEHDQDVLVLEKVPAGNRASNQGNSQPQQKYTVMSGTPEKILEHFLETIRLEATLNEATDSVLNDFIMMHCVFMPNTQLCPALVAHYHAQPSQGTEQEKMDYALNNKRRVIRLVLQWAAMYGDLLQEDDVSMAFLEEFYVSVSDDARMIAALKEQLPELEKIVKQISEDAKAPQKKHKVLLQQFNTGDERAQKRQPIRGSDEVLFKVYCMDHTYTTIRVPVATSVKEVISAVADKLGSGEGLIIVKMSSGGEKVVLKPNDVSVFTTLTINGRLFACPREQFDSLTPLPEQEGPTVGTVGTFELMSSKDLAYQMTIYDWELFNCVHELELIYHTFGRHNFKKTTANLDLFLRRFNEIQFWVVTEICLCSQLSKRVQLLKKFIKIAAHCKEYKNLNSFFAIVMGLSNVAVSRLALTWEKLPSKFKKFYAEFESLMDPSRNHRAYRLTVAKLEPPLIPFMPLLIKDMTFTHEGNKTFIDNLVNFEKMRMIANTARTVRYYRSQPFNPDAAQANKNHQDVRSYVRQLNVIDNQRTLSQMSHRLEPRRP

For `Nc1ccc(Cl)cc1C(=O)c1ccccc1Cl`, the activation in test [1] was 8.81% [at 17.1 µM, percent relative to cAMP agonist control] (inactive).
`N.N.N.N.N.N.N.N.N.N.N.N.N.N.O.O.[Cl-].[Cl-].[Cl-].[Cl-].[Cl-].[Cl-].[Ru].[Ru].[Ru]`: the Potency in test [2] was 10 µM (active).
Turning to `C[C@]12CC[C@@H](O)CC1CCC1C2CC[C@]2(C)C(=O)CC[C@@H]12` (stereo not given in full), the outcome in test [3] was inactive. Further, the Potency entry in test [4], in test [5] and in test [2] was “inactive” in each case.
Take `C[C@]12CC[C@H](OS(=O)(=O)O)CC1=CCC1C2CC[C@]2(C)C(=O)CC[C@@H]12` (stereo not given in full): the result in test [3] was inactive. Further, the Potency result in test [6], in [7], in [8], in [4], in test [9] and in test [5] was “inactive” in each case. Also, the Potency result in test [2] and in test [10] was “inactive” throughout. Besides, the activity, negative = inhibition in test [11] (parasite line A) was -6.88% (inactive); in [11] (parasite line B), 5.59% (inactive).
Regarding `c1ccc(C(c2ccccc2)c2cccnc2)cc1`, the Potency entry in [12] was “inactive”.
`Nc1c(Br)cc2c3c(cccc13)-c1ccccc1-2`: in test [1], the activation is 8.9% [at 17.1 µM, percent relative to cAMP agonist control] (inactive).
For `COc1ccc(-n2nnnc2C(c2cccs2)N2CCC(n3c(=O)[nH]c4ccccc43)CC2)cc1` (stereo not given), the Potency entry in test [12] was “inactive”.
Regarding `CN1CCN2c3ccc(N)cc3CC3(C(=O)NC(=O)NC3=O)C2C1` (stereo not given), the Potency result in test [12] was “inactive”.
On to `C[C@]12C=CC(=O)C=C1CCC1C2=CC[C@]2(C)[C@@H](C(=O)CN3CCN(c4cc(N5CCCC5)nc(N5CCCC5)n4)CC3)CC[C@@H]12` (stereo not given in full), for which the result in test [3] was inactive. Besides, the Potency in test [6] is 1120 nM (active); in [7], 1260 nM (active); in test [8], 1580 nM (active); in [4] it was 10000 nM (active); in [9], 1410 nM (active).
On to `Cc1cccc(CN2C(=O)CN=C(c3ccccc3)c3cc(Cl)ccc32)c1`, for which the Potency entry in [1] is “inactive”.
Turning to `COc1ccc(C2C=C(C)Oc3c2c(=O)oc2ccccc32)cc1OC` (stereo not given), the Potency entry in [12] was “inactive”.
The same measure, in the same setting: as for `O=C(c1cc(-c2ccc(Cl)cc2)n(-c2ccc(Cl)cc2Cl)n1)N1CCOCC1`, the entry is “inactive”.
Regarding `[Hg+][c]1ccccc1`, the Potency in test [10] is 1020 nM (active). Further, the activity, negative = inhibition was 13.8% (inactive) in test [11] (parasite line A) and -0.414% (inactive) in test [11] (parasite line B).
Turning to `COC1=CC(=O)OC(CCc2ccccc2)C1` (stereo not given), in [13], the compound was classed as inactive. For the same compound, the caspase-3 activation in test [14] is 1.48% (inactive). In addition, in test [15], the Potency entry is “inactive”.
For the compound `CCCCOC(=O)c1ccnc2cc(C(OCCN3CCCCC3)c3ccccc3C)sc12` (stereo not given), the Potency entry in test [16] was “inactive”.
In the case of `Cc1ccc(-n2nccn2)c(C(=O)N2CCN(c3nc4cc(Cl)ccc4o3)CC[C@H]2C)c1`, the Potency result in test [16] is “inactive”.
For `C[S+](CC[C@H](N)C(=O)O)C[C@H]1O[C@@H](n2cnc3c(N)ncnc32)[C@H](O)[C@@H]1O` (stereo not given in full), the Potency result in test [10] is “inactive”.
`C=CCN1CC[C@]2(C)c3cc(O)ccc3CC1[C@@H]2C`: the Potency entry in test [16] was “inactive”.
In the case of `CN1C[C@H](C(=O)N[C@]2(C)O[C@@]3(O)C4CCCN4C(=O)[C@H](Cc4ccccc4)N3C2=O)C[C@@H]2c3cccc4[nH]cc(c34)C[C@H]21` (stereo not given in full), the Potency in [6] was 224 nM (active); in test [7], 2240 nM (active); in test [8] it was 4470 nM (active); in test [4] it was 2510 nM (active); in test [9], 891 nM (active).
For `S=C(S)N1CCCC1`, the Potency is 2820 nM (active) in test [6]; 2820 nM (active) in test [7]; 7940 nM (active) in test [4]; 2510 nM (active) in test [9]; 5860 nM (active) in [5]. In addition, the Potency result in test [2] was “inactive”.
`COC1=CC(=O)O[C@@H](/C=C/c2ccc3c(c2)OCO3)C1`: the call in test [17] and in test [13] was inactive. Moreover, the Potency result in [15] and in [18] was “inactive” in each case. The Potency in test [19] was 6680 nM (active).
For `Cc1ccc([N+](=O)[O-])cc1C`, the result in test [13] was inactive. Moreover, in test [19], the Potency result is “inactive”.
Take `C=C(C)C#N`: the outcome in test [20] and in [17] was inactive. In addition, in [14], the caspase-3 activation is 7.27% (inactive).
For the compound `COc1cc(OC)c(/C=C2/C(=O)Nc3ccccc32)c(OC)c1`, the Potency is 11200 nM (active) in test [9]; 12.6 µM (active) and inactive in [2].
In the case of `NC(=S)Nc1ccccc1`, the Potency entry in test [18] and in test [19] was “inactive” in each case.
On to `CN1[C@@H]2CC(O)C[C@H]1[C@@H]1O[C@@H]12` (stereo not given in full), for which, in [16], the Potency result is “inactive”.
`CC(=O)O[C@H]1C[C@@H]2CCC3C(CC[C@@]4(C)[C@H]3C[C@H]([N+]3(C)CCCCC3)[C@@H]4OC(C)=O)[C@@]2(C)C[C@@H]1[N+]1(C)CCCCC1` (stereo not given in full): in test [5], the Potency was 13100 nM (active).
In the case of `c1ccc2c(c1)CCCC2`, the result in test [20], in [17] and in [13] was inactive. Also, the caspase-3 activation in [14] is -4.18% (inactive). Moreover, the Potency result in test [18] and in test [19] was “inactive” each time.
On to `O=NN(c1ccccc1)c1ccccc1`, for which, in [20], the result was inactive. In test [18], the Potency result was “inactive”.
Turning to `CCCCOCCOP(=O)(OCCOCCCC)OCCOCCCC`, in [20], the call was inactive. Further, the caspase-3 activation in test [14] was -4.16% [at 91.7 µM] (inactive). Further, the Potency result in [15] is “inactive”.
For `C=CC(=C)C`, the outcome in test [17] was inactive. Besides, the caspase-3 activation in test [14] was -6.39% (inactive). The Potency entry in [18] is “inactive”.
`CCSC(=O)Cl`: the compound was classed as inactive in test [17] and in [13]. Moreover, the Potency entry in test [15] and in [19] was “inactive” throughout.
